Of roughly 8,800 targets only a part is listed; those with a hit were picked by preference. About 0.5% of all pairs of compound and target were hits. A number with no mark means an inactive call.

Sequence of UniProt P61011 (P61011 whole entry, looked up): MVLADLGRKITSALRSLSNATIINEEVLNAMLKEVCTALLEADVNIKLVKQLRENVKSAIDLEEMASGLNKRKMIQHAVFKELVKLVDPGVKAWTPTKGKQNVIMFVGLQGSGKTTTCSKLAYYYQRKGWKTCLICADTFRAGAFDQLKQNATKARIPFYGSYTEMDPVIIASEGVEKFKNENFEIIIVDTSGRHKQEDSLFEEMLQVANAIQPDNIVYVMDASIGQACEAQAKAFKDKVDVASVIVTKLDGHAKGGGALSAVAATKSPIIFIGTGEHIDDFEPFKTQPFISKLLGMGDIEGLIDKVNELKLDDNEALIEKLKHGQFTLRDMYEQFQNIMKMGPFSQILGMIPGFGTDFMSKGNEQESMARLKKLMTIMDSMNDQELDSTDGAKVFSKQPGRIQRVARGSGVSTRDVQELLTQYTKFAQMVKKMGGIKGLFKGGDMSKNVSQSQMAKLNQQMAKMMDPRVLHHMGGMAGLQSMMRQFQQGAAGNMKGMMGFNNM
Sequence of UniProt O43808 (O43808 whole entry, looked up): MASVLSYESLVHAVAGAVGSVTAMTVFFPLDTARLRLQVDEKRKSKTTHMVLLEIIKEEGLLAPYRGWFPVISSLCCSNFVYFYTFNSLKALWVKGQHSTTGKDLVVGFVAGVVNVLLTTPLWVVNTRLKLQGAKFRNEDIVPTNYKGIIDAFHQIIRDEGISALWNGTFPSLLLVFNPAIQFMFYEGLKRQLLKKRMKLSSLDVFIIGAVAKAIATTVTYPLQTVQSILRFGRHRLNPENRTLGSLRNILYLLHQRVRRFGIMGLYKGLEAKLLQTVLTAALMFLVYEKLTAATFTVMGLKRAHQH
Sequence of UniProt Q9UL54 (Q9UL54 whole entry, looked up): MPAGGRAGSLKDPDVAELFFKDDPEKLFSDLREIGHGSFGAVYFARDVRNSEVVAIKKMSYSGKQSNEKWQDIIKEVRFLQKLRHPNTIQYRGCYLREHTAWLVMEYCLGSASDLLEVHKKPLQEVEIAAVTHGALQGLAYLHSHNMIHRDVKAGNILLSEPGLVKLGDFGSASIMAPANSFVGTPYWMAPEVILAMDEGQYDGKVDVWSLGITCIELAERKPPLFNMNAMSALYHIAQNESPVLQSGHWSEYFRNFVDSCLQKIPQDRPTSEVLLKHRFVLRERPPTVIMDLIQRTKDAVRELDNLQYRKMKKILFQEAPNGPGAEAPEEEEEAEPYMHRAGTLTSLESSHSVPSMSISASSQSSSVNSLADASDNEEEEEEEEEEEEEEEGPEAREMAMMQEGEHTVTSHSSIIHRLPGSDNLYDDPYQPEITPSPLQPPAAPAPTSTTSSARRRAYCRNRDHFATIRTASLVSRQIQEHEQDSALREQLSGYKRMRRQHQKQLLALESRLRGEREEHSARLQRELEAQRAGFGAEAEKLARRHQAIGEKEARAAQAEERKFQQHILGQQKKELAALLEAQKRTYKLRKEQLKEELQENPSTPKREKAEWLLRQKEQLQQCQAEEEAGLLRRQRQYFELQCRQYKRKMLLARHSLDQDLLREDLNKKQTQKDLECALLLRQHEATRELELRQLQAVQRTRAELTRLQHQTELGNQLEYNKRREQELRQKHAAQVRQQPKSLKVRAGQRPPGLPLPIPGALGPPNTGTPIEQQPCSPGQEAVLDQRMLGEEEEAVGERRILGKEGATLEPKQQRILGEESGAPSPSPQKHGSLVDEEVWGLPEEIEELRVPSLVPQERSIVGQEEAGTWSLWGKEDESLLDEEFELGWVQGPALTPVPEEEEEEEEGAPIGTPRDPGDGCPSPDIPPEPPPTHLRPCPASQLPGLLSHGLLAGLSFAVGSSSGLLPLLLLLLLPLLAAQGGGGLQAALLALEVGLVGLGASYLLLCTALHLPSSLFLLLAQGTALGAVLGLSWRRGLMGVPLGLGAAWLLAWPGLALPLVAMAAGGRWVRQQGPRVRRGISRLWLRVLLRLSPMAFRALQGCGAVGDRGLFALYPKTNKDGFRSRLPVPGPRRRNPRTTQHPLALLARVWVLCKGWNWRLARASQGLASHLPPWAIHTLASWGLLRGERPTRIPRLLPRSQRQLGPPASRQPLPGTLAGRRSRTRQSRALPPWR
Sequence of UniProt Q15796 (Q15796 whole entry, looked up): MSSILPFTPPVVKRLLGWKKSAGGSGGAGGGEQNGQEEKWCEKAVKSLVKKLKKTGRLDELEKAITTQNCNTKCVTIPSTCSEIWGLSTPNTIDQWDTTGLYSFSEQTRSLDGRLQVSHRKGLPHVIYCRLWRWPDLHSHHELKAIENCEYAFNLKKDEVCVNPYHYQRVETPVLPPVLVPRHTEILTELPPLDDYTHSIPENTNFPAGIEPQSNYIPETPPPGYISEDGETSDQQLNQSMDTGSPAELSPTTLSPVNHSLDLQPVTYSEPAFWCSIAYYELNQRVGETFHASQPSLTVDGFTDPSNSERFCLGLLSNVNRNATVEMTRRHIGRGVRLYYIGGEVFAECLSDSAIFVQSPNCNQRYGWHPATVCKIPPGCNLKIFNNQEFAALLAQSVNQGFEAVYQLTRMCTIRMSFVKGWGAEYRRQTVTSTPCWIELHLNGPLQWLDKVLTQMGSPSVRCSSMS
Sequence of UniProt Q8TBC3 (Q8TBC3 whole entry, looked up): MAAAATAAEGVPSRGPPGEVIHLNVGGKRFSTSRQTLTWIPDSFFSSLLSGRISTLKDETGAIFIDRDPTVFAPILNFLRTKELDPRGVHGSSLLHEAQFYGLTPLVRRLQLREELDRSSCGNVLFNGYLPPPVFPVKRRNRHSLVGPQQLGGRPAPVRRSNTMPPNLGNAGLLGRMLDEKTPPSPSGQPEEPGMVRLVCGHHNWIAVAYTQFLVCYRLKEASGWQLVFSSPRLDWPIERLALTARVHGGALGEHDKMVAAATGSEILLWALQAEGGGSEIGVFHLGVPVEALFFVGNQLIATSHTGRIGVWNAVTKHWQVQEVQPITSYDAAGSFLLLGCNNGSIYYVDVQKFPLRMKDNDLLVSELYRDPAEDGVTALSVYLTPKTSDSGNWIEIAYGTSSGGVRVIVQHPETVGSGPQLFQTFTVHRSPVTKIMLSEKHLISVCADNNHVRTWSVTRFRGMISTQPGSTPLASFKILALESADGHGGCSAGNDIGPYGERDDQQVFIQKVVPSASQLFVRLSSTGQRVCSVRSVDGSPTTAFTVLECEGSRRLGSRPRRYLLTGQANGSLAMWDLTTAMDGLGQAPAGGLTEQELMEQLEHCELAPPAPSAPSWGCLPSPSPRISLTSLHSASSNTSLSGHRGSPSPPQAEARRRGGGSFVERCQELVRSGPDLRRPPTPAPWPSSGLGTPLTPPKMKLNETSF
Sequence of UniProt P31947 (P31947 whole entry, looked up): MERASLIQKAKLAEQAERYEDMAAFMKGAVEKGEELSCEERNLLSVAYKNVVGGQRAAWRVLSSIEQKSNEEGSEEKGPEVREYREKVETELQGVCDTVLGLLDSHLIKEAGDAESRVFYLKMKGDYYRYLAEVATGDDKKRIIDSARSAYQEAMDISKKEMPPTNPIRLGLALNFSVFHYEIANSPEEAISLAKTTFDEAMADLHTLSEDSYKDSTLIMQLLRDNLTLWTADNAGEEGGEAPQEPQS
Sequence of UniProt Q14534 (Q14534 whole entry, looked up): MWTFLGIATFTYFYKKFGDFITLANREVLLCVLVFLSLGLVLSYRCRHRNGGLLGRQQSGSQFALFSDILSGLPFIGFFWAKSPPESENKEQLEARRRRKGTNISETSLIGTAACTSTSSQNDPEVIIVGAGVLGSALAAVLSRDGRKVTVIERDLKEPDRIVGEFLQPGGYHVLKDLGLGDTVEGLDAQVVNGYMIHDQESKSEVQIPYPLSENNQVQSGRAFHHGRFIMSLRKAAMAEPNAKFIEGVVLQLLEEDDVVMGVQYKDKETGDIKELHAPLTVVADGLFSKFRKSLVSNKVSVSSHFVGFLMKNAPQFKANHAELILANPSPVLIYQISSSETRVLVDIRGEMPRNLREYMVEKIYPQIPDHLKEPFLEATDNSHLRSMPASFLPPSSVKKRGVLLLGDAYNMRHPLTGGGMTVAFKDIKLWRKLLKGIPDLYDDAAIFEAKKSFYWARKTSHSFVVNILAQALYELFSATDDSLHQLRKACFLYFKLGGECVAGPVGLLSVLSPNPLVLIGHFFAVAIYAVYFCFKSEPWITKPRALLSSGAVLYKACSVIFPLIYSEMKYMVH
Sequence of UniProt P62318 (P62318 whole entry, looked up): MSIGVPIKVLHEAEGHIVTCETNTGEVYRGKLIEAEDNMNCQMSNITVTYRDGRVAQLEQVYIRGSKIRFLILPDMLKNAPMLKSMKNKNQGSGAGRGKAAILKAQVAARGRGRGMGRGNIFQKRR
Sequence of UniProt P08047 (P08047 whole entry, looked up): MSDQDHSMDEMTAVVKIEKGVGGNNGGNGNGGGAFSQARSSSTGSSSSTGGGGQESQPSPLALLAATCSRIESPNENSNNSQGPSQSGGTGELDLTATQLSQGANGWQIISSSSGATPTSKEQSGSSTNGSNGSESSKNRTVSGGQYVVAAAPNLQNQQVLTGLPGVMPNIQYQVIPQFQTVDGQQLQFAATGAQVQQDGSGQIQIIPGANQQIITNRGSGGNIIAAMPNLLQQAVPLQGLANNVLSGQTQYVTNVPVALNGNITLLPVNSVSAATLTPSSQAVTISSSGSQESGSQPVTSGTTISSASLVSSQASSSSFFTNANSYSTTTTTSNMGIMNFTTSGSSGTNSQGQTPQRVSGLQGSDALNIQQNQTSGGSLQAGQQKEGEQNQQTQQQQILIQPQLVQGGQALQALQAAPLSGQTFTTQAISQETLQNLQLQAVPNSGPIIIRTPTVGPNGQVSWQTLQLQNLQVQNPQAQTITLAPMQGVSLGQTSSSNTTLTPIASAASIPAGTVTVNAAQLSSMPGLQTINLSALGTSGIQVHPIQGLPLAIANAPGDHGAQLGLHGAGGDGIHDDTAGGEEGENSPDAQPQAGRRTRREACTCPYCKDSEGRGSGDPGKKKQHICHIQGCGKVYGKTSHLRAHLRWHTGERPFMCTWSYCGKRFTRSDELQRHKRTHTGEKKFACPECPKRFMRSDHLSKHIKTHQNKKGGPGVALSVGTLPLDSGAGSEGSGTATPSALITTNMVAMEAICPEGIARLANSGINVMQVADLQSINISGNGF

Compound in the first assay: Cc1sc2c(c1C)C(c1ccc(Cl)cc1)=N[C@@H](CC(=O)OC(C)(C)C)c1nnc(C)n1-2
As to the kind of experiment: log2 fold change, soluble protein after heating vs DMSO (PISA); higher = thermal stabilisation; K562 lysate, 10 uM; active = over 0.2 and 3.5 SD of the protein, either way, in both replicates (recomputed). Put shortly:
(§1)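 Dounce homogenisation of K562 pellets in PBS pH 7.4 with 1 mM MgCl2 produced a crude extract, used at 1 mg/mL protein. Exposure to 10 μM compound lasted 30 min, and aliquots were then heated for 3 min across 48°C-58°C, pooled and brought to 0.5% NP-40 at 4°C. The supernatant after 21,000xg for 90 min was quantified by TMTpro 16plex LC-MS/MS with channel sums equalised. Duplicate values are given as log-two fold change in thermal stability relative to solvent controls.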
As to STK3 isoform 2 (UniProt Q13188), the log2 fold change is 0.01.
Still for that read-out and setting: in the case of SMG1 (UniProt Q96Q15) it was 0.034; in that of SLC25A32 (UniProt Q9H2D1), -0.053; in that of SFN (UniProt P31947), 0.041.
On the same count and under the same terms, with SLC25A17 (UniProt O43808) the figure was -0.096; with SNX6, A0A0A0MRI2, 0.017.
Still for that read-out and setting: with SLC20A1 (UniProt Q8WUM9) the figure was -0.046; with SMC3 (UniProt Q9UQE7), 0.037.
SRP54 (UniProt P61011): the log2 fold change is 0.06.
Still for that read-out and setting: with TAF9 (UniProt Q16594) the figure was 0.019; with SVIP (UniProt Q8NHG7), -0.069.
For the target SYNE2 isoform 2 (UniProt Q8WXH0), the log2 fold change was -0.065.
Same read-out and setting: in the case of SQLE (UniProt Q14534) it was 0.012; in that of SLC25A25 isoform 3 (UniProt Q6KCM7), 0.034.
With SMC1B isoform 3 (UniProt Q8NDV3), the log2 fold change is -0.063.
Still for that read-out and setting: in the case of TADA3 (UniProt O75528) it was -0.015; in that of SMYD3 (UniProt Q9H7B4), -0.001; in that of TAOK2 (UniProt Q9UL54), 0.242.
Same read-out and setting: in the case of SHKBP1 (UniProt Q8TBC3) it was -0.027.
On to STAT2 (UniProt P52630), for which the log2 fold change was 0.033.
On to SNCA (UniProt P37840), for which the log2 fold change is 0.211.
On the same count and under the same terms, in the case of SH3BP5L (UniProt Q7L8J4) it was 0.01; in that of STAU1 (UniProt O95793), 0.059; in that of SNRPD2 (UniProt P62316), -0.009.
Same read-out and setting: in the case of SKA2 (UniProt Q8WVK7) it was -0.004.
Consider SNRPD3 (UniProt P62318), for which the log2 fold change is -0.027.
In the case of STK39 (UniProt Q9UEW8), the log2 fold change is 0.
Consider STMN3 (UniProt Q9NZ72), for which the log2 fold change is -0.061.
On to SMAD2 (UniProt Q15796), for which the log2 fold change is 0.023.
In the case of SP1 (UniProt P08047), the log2 fold change is 0.038.

Compound in another assay: c1ccc([C@@H]2C[C@H]2NC2CCNCC2)cc1
Described as above. Put shortly:
as §1
Consider STK3 isoform 2 (UniProt Q13188), for which the log2 fold change was -0.073.
Take SMG1 (UniProt Q96Q15): the log2 fold change is 0.046.
Take SLC25A32 (UniProt Q9H2D1): the log2 fold change is -0.06.
With SFN (UniProt P31947), the log2 fold change is 0.046.
The same measure, in the same setting: in the case of SLC25A17 (UniProt O43808) it was -0.163; in that of SNX6, A0A0A0MRI2, 0.115.
In the case of SLC20A1 (UniProt Q8WUM9), the log2 fold change is 0.024.
On to SMC3 (UniProt Q9UQE7), for which the log2 fold change was 0.022.
The same measure, in the same setting: in the case of SRP54 (UniProt P61011) it was 0.049.
Still for that read-out and setting: with TAF9 (UniProt Q16594) the figure was 0.021; with SVIP (UniProt Q8NHG7), -0.028; with SYNE2 isoform 2 (UniProt Q8WXH0), -0.416.
On the same count and under the same terms, in the case of SQLE (UniProt Q14534) it was 0.031; in that of SLC25A25 isoform 3 (UniProt Q6KCM7), 0.023; in that of TADA3 (UniProt O75528), -0.098.
Regarding TAOK2 (UniProt Q9UL54), the log2 fold change is -0.105.
For SHKBP1 (UniProt Q8TBC3), the log2 fold change is 0.007.
Turning to STAT2 (UniProt P52630), the log2 fold change was 0.017.
The same measure, in the same setting: with SNCA (UniProt P37840) the figure was -0.077; with SH3BP5L (UniProt Q7L8J4), -0.024; with STAU1 (UniProt O95793), 0.09.
As for SNRPD2 (UniProt P62316), the log2 fold change was -0.068.
The same measure, in the same setting: in the case of SKA2 (UniProt Q8WVK7) it was 0.033.
Regarding SNRPD3 (UniProt P62318), the log2 fold change is -0.118.
On the same count and under the same terms, in the case of STK39 (UniProt Q9UEW8) it was 0.078; in that of SMAD2 (UniProt Q15796), 0; in that of SP1 (UniProt P08047), 0.
